Peg3 promoter: Peg3 promoter activity inhibition | HeLa PEG-Prom luciferase reporter, luminescence, overnight | inhibition, % at 20 µM | 360,000 tested, 1.7% active | AID 588405;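 active = inhibition of at least 50% at 20 µM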
HIF-2a block: inhibitors of HIF-2a; inhibition, % at 18.8 µM; AID 624352; 786-0 RCC cells HIF-2a reporter, luciferase luminescence, overnight; 360,000 tested, 0.72% active;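 active = inhibition of the luminescence signal of 40% or more relative to plate controls, in a single-dose primary screen at 18.75 µM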
TROY signal inh: TROY signaling inhibition; Q293 LMP1-TROYcd NF-kB luciferase reporter, 4 h; inhibition, % at 10 µM; 360,000 tested, 0.98% active;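 active = compounds whose plate-normalised and pattern-corrected inhibition of the luciferase reporter signal at the single screening dose is 50% or more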
CF NFkB inh: cystic fibrosis NF-kB activation inhibition; KKLEB NF-kB-GFP reporter, PAF-induced, GFP fluorescence overnight; inhibition, % at 5 µM; 360,000 tested, 0.86% active;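 active = at least 50% inhibition at 5 µM, scaled per plate between neutral and stimulator controls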;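 note: PAF is a Pseudomonas aeruginosa culture filtrate used as stimulus; plate controls were PAF-stimulated DMSO wells for no effect and unstimulated DMSO wells for full effect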
KKLEB tox: counter-screen for CF NF-kB inhibitors: cytotoxicity; activity change (cytotoxicity), % at 5 µM; KKLEB CF airway cells viability, ATPlite luminescence, overnight; hits give low values; cells stimulated with P. aeruginosa culture filtrate; AID 602141; 360,000 tested, 0.36% active;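 active = corrected activity change at or below -50% at 5 µM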
TWEAK-Fn14 inh: inhibitors of TWEAK-Fn14 interaction signaling; AID 1159606; inhibition, % at 10 µM; 360,000 tested, 2% active; TWEAK-stimulated Fn14 reporter cells, luciferase luminescence, 8 h; in the data active = inhibition above about 50%
* = called active by the depositor. Most compounds without a hit are left out; they make up all but 4% or so of the library.

Screening COc1ccc(-c2nn3c(-c4ccccc4)nnc3s2)cc1 returned Peg3 promoter -24.5, HIF-2a block -107.0, TROY signal inh -38.3, CF NFkB inh -39.5, KKLEB tox -0.7 and TWEAK-Fn14 inh -16.4.
`Cc1ccc(-c2nc3nc4ccccc4nc3n2Cc2ccco2)cc1` gave Peg3 promoter -108.0, HIF-2a block -112.2, TROY signal inh 73.6*, CF NFkB inh -2.7, KKLEB tox -1.3 and TWEAK-Fn14 inh 89.5*.
CC1CCCN(C(=O)c2ccc(NC(=O)CC3SC(N4CCCC4)=NC3=O)cc2)C1 (configuration not stated) was read as Peg3 promoter -8.8, HIF-2a block 1.3, TROY signal inh -19.3, CF NFkB inh -12.2, KKLEB tox 1.4 and TWEAK-Fn14 inh -0.6.
`Cc1ccc(S(=O)(=O)N2CCN(c3ncnc4scc(-c5ccccc5)c34)CC2)cc1` gave Peg3 promoter 8.4, HIF-2a block -3.6, TROY signal inh 1.7, CF NFkB inh 9.4, KKLEB tox -5.9 and TWEAK-Fn14 inh -3.1.
`CCCCc1ccc(NC(=O)c2ccc(N(C)S(C)(=O)=O)cc2)cc1` gave Peg3 promoter 7.2, HIF-2a block -3.6, TROY signal inh -16.4, CF NFkB inh 18.2, KKLEB tox -18.1 and TWEAK-Fn14 inh 36.9.
For CCO[C@H]1OC(C(N)=O)=C[C@@H](C(C)(C)C)[C@@H]1CCCO the results were Peg3 promoter 0.2, HIF-2a block 13.6, TROY signal inh -18.6, CF NFkB inh 9.8, KKLEB tox 0.5 and TWEAK-Fn14 inh 53.5*.
`Cc1ccc(C(=O)Nc2ncc(Cc3ccccc3)s2)o1` gave Peg3 promoter -132.0, HIF-2a block -153.4, TROY signal inh -5.3, CF NFkB inh -9.1, KKLEB tox -13.8 and TWEAK-Fn14 inh 65.8*.
Cc1ccc(-c2[nH]ncc2/C=N/n2c(COc3ccccc3)nc3ccccc3c2=O)cc1 was read as Peg3 promoter 52.1*, HIF-2a block 13.8, TROY signal inh 26.6, CF NFkB inh 37.9, KKLEB tox -18.4 and TWEAK-Fn14 inh 37.4.
Screening Cc1ccc(C(=O)CSc2nnc3c4ccccc4nc(Cc4ccccc4)n23)cc1 returned Peg3 promoter 3.9, HIF-2a block 10.6, TROY signal inh 64.9*, CF NFkB inh 8.0, KKLEB tox -2.1 and TWEAK-Fn14 inh 25.9.
For COc1cc2c(cc1OC)C(C1C(=O)CC(C)(C)CC1=O)N(C(=O)CCl)CC2 (configuration not stated) the results were Peg3 promoter -5.2, HIF-2a block 2.8, TROY signal inh -10.5, CF NFkB inh -17.6, KKLEB tox -0.9 and TWEAK-Fn14 inh -10.0.
`CCCn1c(SCC(=O)N(C2CCCCC2)C2CCS(=O)(=O)C2)n[nH]c1=O` (configuration not stated) gave Peg3 promoter -6.5, HIF-2a block 1.0, TROY signal inh -15.8, CF NFkB inh -18.7, KKLEB tox -1.1 and TWEAK-Fn14 inh 1.2.
`CC[N+]1=C(C)C(C)(C)c2cc(C)ccc21` gave Peg3 promoter 7.0, HIF-2a block -2.9, TROY signal inh 24.4, CF NFkB inh -6.3, KKLEB tox 2.3 and TWEAK-Fn14 inh 68.5*.
O=C(Nc1ccc(Br)cc1)c1cccc(S(=O)(=O)Nc2cnc3ccccc3c2)c1 was read as Peg3 promoter 5.9, HIF-2a block -23.6, TROY signal inh 42.9, CF NFkB inh -13.8, KKLEB tox 1.7 and TWEAK-Fn14 inh 50.9*.
For COc1ccc(C(=O)NCCNc2nc3cc(C)cc(C)c3cc2C#N)cc1 the results were HIF-2a block -12.4.
`CCn1c(=O)cc(SCC(=O)Nc2ccc(C)cn2)c2ccccc21` gave Peg3 promoter 82.7*, HIF-2a block -357.4, TROY signal inh 16.2, CF NFkB inh 49.3, KKLEB tox 7.6 and TWEAK-Fn14 inh 37.5.
Screening CC(C)c1ccc(NC(=S)Nc2ccc3cn[nH]c3c2)cc1 returned Peg3 promoter -135.7, HIF-2a block -153.4, TROY signal inh 52.8*, CF NFkB inh 25.1, KKLEB tox 0.9 and TWEAK-Fn14 inh -2.4.
Screening Cc1cccc(C)c1-c1ccc(CN2C(CC(C)C)C(=O)N(Cc3cn(CC4CCCCC4)nn3)CCS2(=O)=O)cc1 (configuration not stated) returned Peg3 promoter 34.7, HIF-2a block -5.8, TROY signal inh 7.8, CF NFkB inh 38.3, KKLEB tox 8.6 and TWEAK-Fn14 inh 9.3.
